# FLuc counter = qHTS profiling assay for firefly luciferase inhibitor/activator using purifed enzyme and Km concentrations of substrates (counterscreen for miR-21 project). Luciferin 4-monooxygenase (Photinus pyralis), P08659. purified FLuc, Km substrates, luminescence inhibition. Potency, µM (series often up to 57.5 µM), without a hit: at the top dose activity change, negative = inhibition, hits mostly inhibitors. 360,000 tested, 6.9% active. AID 588342, 2011;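 further: plate controls were vehicle for no effect and reference inhibitor for full effect; nearly all actives have a fitted effect of over 55% in size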
# Target sequence (P08659 whole entry, looked up): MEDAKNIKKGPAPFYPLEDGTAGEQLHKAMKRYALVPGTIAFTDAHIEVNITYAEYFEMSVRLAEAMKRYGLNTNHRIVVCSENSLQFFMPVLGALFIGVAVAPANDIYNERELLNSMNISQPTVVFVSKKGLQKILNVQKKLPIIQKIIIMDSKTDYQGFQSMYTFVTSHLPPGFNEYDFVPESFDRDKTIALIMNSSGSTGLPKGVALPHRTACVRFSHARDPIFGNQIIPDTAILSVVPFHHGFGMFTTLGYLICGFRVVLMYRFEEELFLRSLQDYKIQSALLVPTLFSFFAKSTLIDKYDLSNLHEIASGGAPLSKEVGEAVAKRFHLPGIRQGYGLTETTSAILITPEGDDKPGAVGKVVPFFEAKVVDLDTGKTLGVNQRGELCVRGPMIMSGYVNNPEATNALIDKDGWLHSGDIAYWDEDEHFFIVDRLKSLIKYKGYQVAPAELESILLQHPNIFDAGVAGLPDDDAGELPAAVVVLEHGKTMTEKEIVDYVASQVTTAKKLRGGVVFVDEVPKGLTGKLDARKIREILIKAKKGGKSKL
#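 Purified P. pyralis luciferase, 10 nM final, with Km-level 10 uM D-luciferin and 10 uM ATP in 50 mM Tris acetate pH 7.5, 10 mM Mg acetate, 0.01% Tween-20, 0.05% BSA; 6-point qHTS titration about 60 µM downward; luminescence read.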
# ELG1 genotox = qHTS screen for small molecules that induce genotoxicity in human embryonic kidney (HEK293T) cells expressing luciferase-tagged ELG1; HEK293T ELG1-luciferase reporter, luminescence, 16 h; Potency, µM (series often up to 46 µM), inactives show at the top dose activity change, positive = activation, usual class: activators; 330,000 tested, 1.3% active; AID 504466, 2011; further: % of control where 0% means no effect; nearly all actives have a fitted effect of over 60% in size
#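 HEK293T cells expressing luciferase-tagged ELG1 were exposed to compound or DMSO vehicle for 16 hr at 37 °C and 5% CO2. Luciferase activity was then measured with ONE-Glo after 30 min at room temperature.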
# NPC1 prom act = qHTS Assay for NPC1 Promoter Activators; Huh7 NPC1 promoter luciferase reporter, 24 h; Potency, µM (doses to about 9.22 µM), for inactives: at the highest dose activation, most hits filed as activators; 320,000 tested, 2.4% active; AID 485313, 2010; further: % of control where 0% means no effect; nearly all actives have a fitted effect of over 60% in size
#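 Luminescence read-out of NPC1 promoter-driven luciferase in stably transfected Huh7 cells; compounds delivered in DMSO and left 24 h at 37C, 5% CO2, qHTS titration format.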
# p53 reactivation = qHTS assay for re-activators of p53 using a Luc reporter; H1299 p53-A138V BP100-luciferase reporter, luminescence, 24 h; Potency, µM (highest dose often 92.2 µM), without a hit: at the highest dose activity change, positive = activation, actives largely listed as activators; 320,000 tested, 0.063% active; AID 504706, 2011; further: % of control where 0% means no effect; nearly all actives have a fitted effect of over 45% in size
#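 H1299 (p53-null), stable ts p53-A138V + BP100-Luc; 1000 cells/well, Opti-MEM/10% FBS; cpd 4 pt, 1:5; 24 h, 37 deg C, 5% CO2; detection reagent 10 min RT; luminescence.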
# SMN2 splice enh = qHTS Assay for Enhancers of SMN2 Splice Variant Expression; HEK293 SMN2-luciferase splicing reporter, luminescence, 30-36 h; Potency, µM (highest dose often 46.1 µM), without a hit: top-dose activity change, positive = activation, actives largely listed as activators; 210,000 tested, 2.8% active; AID 1458, 2008; further: % of control where 0% means no effect; nearly all actives have a fitted effect of over 55% in size
#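 HEK293 cells carry an SMN2 minigene-luciferase reporter in which exon 7 inclusion puts luciferase in frame. Cells were seeded at 2000 cells/well, attached for 10-12 hours, then exposed to compounds for 30-36 hours at 37C before ONE-Glo luminescence.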
# Rab9 promoter act = qHTS Assay for Rab9 Promoter Activators; AID 485297, 2010; Potency, µM (series often up to 9.22 µM), inactives show at the top dose activation, negative = inhibition, actives largely listed as activators; Huh7 Rab9 promoter-luciferase reporter, luminescence, 24 h; 320,000 tested, 2.8% active; further: % of control where 0% means no effect; nearly all actives have a fitted effect of over 60% in size
#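 Steps: seed 1500 Huh7 Rab9-luc cells per well, rest 2 h at 37 °C; add compound in DMSO; incubate 24 h; add luciferase reagent, 10 min ambient; read luminescence.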
# * marks the source's active call; other numbers are inactive results; u = inconclusive; x = not tested or not shown. Only some compounds are listed: those with a hit (about 7.4% of all), similar ones and a draw of the others. The call rests on the fitted dose curve; in most records, active means well fitted curve in the direction sought with a large enough effect; inconclusive means small, poorly fitted or top-dose-only effect, or another doubt; inactive means no such curve, though single readings can be large; an effect the other way counts as inactive or inconclusive. Potency means the concentration at half of the fitted maximal effect.
SMILES,FLuc counter,ELG1 genotox,NPC1 prom act,p53 reactivation,SMN2 splice enh,Rab9 promoter act
Cc1oc2ccc(O)c(CN3CCN(C)CC3)c2c1C(=O)Nc1cccc(Cl)c1C,2%,x,x,x,3%,x
CC(Sc1nc2ccccc2[nH]1)C(=O)O (centres undefined),4%,-1%,2%,3%,u,-4%
N#C/C(=C/c1cn(CC(=O)O)c2ccccc12)C(=O)Nc1ccccc1,15µM*,2%,-3%,-1%,x,-8%
CCOC(=O)c1cc(-c2ccc(/C=C3/C(=O)N(c4ccc(C(=O)O)cc4)N=C3C)o2)ccc1Cl,u,4%,-12%,-12%,x,-9%
Cc1ccc2nc(CN3CCN(S(=O)(=O)c4ccc(C(C)C)cc4)CC3)oc2c1,7%,x,x,x,x,x
Cc1ccc(S(=O)(=O)NC(CC(C)C)C(=O)N2CCCC2)cc1 (centres undefined),-1%,-15%,-2%,-12%,x,6%
Cc1cc(C(=O)CSc2ccccc2)cc(C)c1O,19µM*,u,u,u,x,0%
O=C(COc1ccc2ccccc2c1)NC1CC1,17µM*,17%,11%,18%,-14%,u
CC1(C)C=Cc2cc3ccc(=O)oc3cc2O1,11µM*,u,u,6%,14µM*,u
Cc1[nH]c2ccccc2c1C(=O)C(=O)Nc1ccc2c(c1)OCO2,17µM*,17%,u,5%,x,u
CC(=O)Nc1ccc(C2CC(c3ccc(Cl)cc3)=NN2c2ccccc2)cc1 (centres undefined),17µM*,8%,11%,23%,x,17%
Cc1ccc(NC(=O)c2ccoc2C)cc1C,u,u,u,u,16µM*,2.8µM*
Nc1ccc(-c2ccc(N)c(O)c2)cc1O,x,x,x,x,-8%,x
Cn1c(=O)c2c(O)c(C=Nc3ccc(F)cc3)c(=O)n(C)c2n(C)c1=O,0%,2%,-2%,-2%,x,-2%
Cc1sc(NC(=S)NC(=O)c2ccco2)c(C#N)c1C,2.7µM*,u,0%,4%,x,u
CCOc1ccc(C(=O)Nc2ccc(N3CCN(C)CC3)cc2)cc1,12µM*,9%,15%,-5%,x,15%
O=C(N/N=C/c1cc([N+](=O)[O-])ccc1O)c1cccc2ccccc12,-10%,9%,-14%,-5%,x,6%
COc1c(-c2ccccc2)oc2c(ccc3occc32)c1=O,0%,0%,-2%,-4%,x,-1%
Cc1occc1C(=O)Nc1cccc(C(=O)O)c1,9.5µM*,u,2.2µM*,12%,u,2.8µM*
Cc1ccc(NC(=O)CO/N=C(\N)c2ccccc2)cc1C,x,5%,x,1%,x,x
CN=c1scc(C)n1/N=C/c1cc(Br)c(O)c(Br)c1,11µM*,0%,-4%,-4%,-15%,-2%
CCCn1c(CNc2ccc(Br)cc2)nc2ccccc21,17µM*,0%,1%,21%,-39%,28%
CCN(CC)S(=O)(=O)c1cccc(C(=O)NN2Cc3ccccc3C2=N)c1,0%,3%,0%,6%,x,9%
O=C(COC(=O)c1ccc2c(c1)OCO2)NC1CCCCC1,x,9%,x,23%,x,x
O=C(CSc1nnc(-c2ccccn2)o1)Nc1cccc(Cl)c1,x,6%,u,u,x,2.2µM*
SMILES,FLuc counter,ELG1 genotox,NPC1 prom act,p53 reactivation,SMN2 splice enh,Rab9 promoter act
COC(=O)c1ccc2c(=O)[nH]c(COC(=O)c3[nH]c(C)c(C(C)=O)c3C)nc2c1,x,-5%,x,7%,x,x
O=C1CNC(=S)N1c1nc2ccccc2s1,17µM*,u,u,u,x,u
Cc1ccc[n+](CC(=O)Nc2ccc(N(C)C)cc2)c1,-5%,-8%,-3%,18%,x,6%
COc1cc2ccccc2cc1C(=O)NC1CCCCC1,12µM*,13%,27%,u,x,u
Clc1ccc(N2CCN(c3cnc4ccccc4n3)CC2)cc1,17µM*,u,u,16%,-9%,u
COC(=O)N1CCC2(CCN(C(=O)Nc3cccc(F)c3)CC2)CC1,x,x,x,x,-8%,x
COc1ccc(-c2noc(-c3cccc(Cl)c3)n2)cc1OC,u,u,u,u,u,28%
Cc1ccc(-n2c(C)cc(C(=O)CSc3n[nH]c(N)n3)c2C)cc1,9.5µM*,1%,26%,3%,-34%,20%
COc1cccc(NC(=O)Nc2ccccc2SC)c1,17µM*,15%,17%,9%,22%,15%
O=C(Cn1c(=O)oc2cc(Cl)ccc21)Nc1cccc(C(F)(F)F)c1,-2%,x,x,x,x,x
CCOC(=O)C1(Cc2cccc(OC)c2)CCCN(C(=O)c2ccc(OC)o2)C1 (centres undefined),12µM*,u,u,u,x,2.5µM*
O=C(/C=C/c1ccccc1)c1ccccn1,1.3µM*,19%,u,-2%,-11%,u
COc1cccc(NC(=O)C2CCC(CNC(=O)[C@@H]3Cc4ccccc4CN3)CC2)c1 (some centres undefined),-3%,1%,-2%,26%,x,-4%
CS(=O)(=O)N1CCc2cc(C(=O)OCC(=O)c3ccccc3)ccc21,4.8µM*,13µM*,3.2µM*,15%,-4%,3.5µM*
O=C(NCCCN1CCOCC1)c1cc(-c2ccccc2)nc2ccccc12,-3%,8%,-2%,-6%,x,-1%
Cc1ccnc(N(C(=O)Nc2ccccc2)C2=NCC(C)(C)S2)c1,19µM*,u,2.5µM*,12%,x,u

# Screening data as filed in PubChem.
